Growth data for nine compounds are collected here from PubChem BioAssay (NCI).

Among the test systems are SK-MEL-2 melanoma; EKVX NSCLC; SN12C renal; UO-31 renal; TK-10 renal; ACHN renal; CAKI-1 renal; MOLT-4 leukemia; SR leukemia; OVCAR-8 ovarian; OVCAR-5 ovarian; OVCAR-4 ovarian; SK-OV-3 ovarian; IGROV1 ovarian; OVCAR-3 ovarian; HS 578T breast; NCI/ADR-RES ovarian; CCRF-CEM leukemia; RPMI-8226 leukemia.
Holding throughout (assay): NCI-60 one-dose screen, 48 h (100 = growth as untreated, 0 = no growth, -100 = all killed)
Settings in all cases: 10 µM

This is part of a sample that, as a whole, favours compounds with a hit. Of some 83,000 tested, about 20% had one in any assay.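 A percent growth of 40 corresponds to 60% growth inhibition; 0 means no net growth; -100 means all cells died. Active threshold: below 10.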 Unmarked numbers belong to inactive results. Calls of active or inactive are those of the source.

Regarding `c1cncc(-c2csc(-c3c[nH]c4ccccc34)n2)c1`, the growth with SK-MEL-2 melanoma is 97.3%; in the experiment with EKVX NSCLC, 50.6%; in the experiment on SN12C renal it was 85.9%; in the experiment on UO-31 renal, 66.5%; with TK-10 renal, 125%; with ACHN renal, 88%. In addition, the growth in the experiment on CAKI-1 renal is 88.3%; in the experiment on MOLT-4 leukemia it was 79.8%; with SR leukemia it was 70%; in the experiment on OVCAR-8 ovarian, 95.8%; in the experiment on OVCAR-5 ovarian, 95.6%; with OVCAR-4 ovarian it was 79.1%. In addition, the growth with SK-OV-3 ovarian is 79.3%; in the experiment with IGROV1 ovarian it was 68.8%; in the experiment with OVCAR-3 ovarian, 85.6%; with HS 578T breast, 90.6%; in the experiment on NCI/ADR-RES ovarian it was 94.7%.
Take `O=[N+]([O-])c1ccc2ncccc2c1Cl`: the growth with SK-MEL-2 melanoma was 77.4%; in the experiment on EKVX NSCLC it was 119%; in the experiment with SN12C renal, 45.6%; in the experiment with UO-31 renal, 30.2%; in the experiment on TK-10 renal it was 66.7%; in the experiment with ACHN renal, 56.2%. Further, the growth was 32% in the experiment on CAKI-1 renal; 12.3% with CCRF-CEM leukemia; 30% with MOLT-4 leukemia; 7.28% (active) with SR leukemia; 38.7% in the experiment on RPMI-8226 leukemia; 18.6% with OVCAR-8 ovarian. Further, the growth was 85.3% with OVCAR-5 ovarian; 90.2% with OVCAR-4 ovarian; 63.6% in the experiment with SK-OV-3 ovarian; 40.7% with OVCAR-3 ovarian; 67% in the experiment with HS 578T breast; 29.2% in the experiment on NCI/ADR-RES ovarian.
For `CC(C)(C)OC(=O)N1CCc2c(sc3ncnc(N/N=C/c4cccc(Br)c4)c23)C1`, the growth in the experiment with SK-MEL-2 melanoma is 76.1%; with EKVX NSCLC it was 26.3%; in the experiment with SN12C renal, 50.9%; in the experiment on UO-31 renal, 21%; in the experiment with TK-10 renal, 56.3%; with ACHN renal it was 33.9%. Further, the growth in the experiment with CAKI-1 renal was 31.4%; with MOLT-4 leukemia it was 18%; with SR leukemia, 29.4%; in the experiment with OVCAR-8 ovarian, 46.6%; with OVCAR-5 ovarian it was 70.5%; with OVCAR-4 ovarian, 54.9%. Further, the growth in the experiment on SK-OV-3 ovarian is 62.2%; in the experiment with IGROV1 ovarian it was 43.9%; in the experiment with OVCAR-3 ovarian, 61.5%; in the experiment with HS 578T breast, 71.2%; in the experiment on NCI/ADR-RES ovarian, 42.1%.
Regarding `O=c1cn[nH]c2ccc(Br)cc12`, the growth was 103% in the experiment on SK-MEL-2 melanoma; 108% with EKVX NSCLC; 105% with SN12C renal; 78.9% in the experiment on UO-31 renal; 95.4% in the experiment with TK-10 renal; 103% in the experiment on ACHN renal. Further, the growth with CAKI-1 renal was 113%; in the experiment on MOLT-4 leukemia it was 86.5%; in the experiment with SR leukemia it was 89.4%; in the experiment with OVCAR-8 ovarian it was 98.8%; in the experiment on OVCAR-5 ovarian, 108%; with OVCAR-4 ovarian it was 109%. The growth is 98.6% in the experiment on SK-OV-3 ovarian; 102% in the experiment with IGROV1 ovarian; 105% in the experiment on OVCAR-3 ovarian; 99.4% with HS 578T breast; 105% with NCI/ADR-RES ovarian.
In the case of `O=C(CCCNC(=O)c1nc(-c2ccccc2)n(-c2ccccc2)n1)NO`, the growth in the experiment on SK-MEL-2 melanoma was 97.9%; in the experiment with EKVX NSCLC it was 96.8%; in the experiment on SN12C renal, 101%; with UO-31 renal it was 94.5%; in the experiment with TK-10 renal, 85.9%; with ACHN renal, 114%. Also, the growth with CAKI-1 renal is 98%; in the experiment with MOLT-4 leukemia, 101%; with SR leukemia it was 106%; in the experiment on OVCAR-8 ovarian, 96.9%; with OVCAR-5 ovarian, 118%; in the experiment on OVCAR-4 ovarian, 118%. Further, the growth in the experiment with SK-OV-3 ovarian was 97%; in the experiment with IGROV1 ovarian it was 101%; in the experiment with OVCAR-3 ovarian, 108%; with HS 578T breast, 105%; with NCI/ADR-RES ovarian, 109%.
For the compound `COc1cc2c3c(n([C@H]4CCOC4)c(=O)c2cc1OC)-c1cc2c(cc1C3=O)OCO2`, the growth is 99.8% in the experiment on SK-MEL-2 melanoma; 60% in the experiment with EKVX NSCLC; 22.9% in the experiment on SN12C renal; 10.6% in the experiment on UO-31 renal; 90% in the experiment on TK-10 renal; 0.59% (active) with ACHN renal. The growth in the experiment on CAKI-1 renal was 33.5%; in the experiment on MOLT-4 leukemia it was 17.2%; with SR leukemia, 13.6%; with OVCAR-8 ovarian, 35.2%; in the experiment on OVCAR-5 ovarian, 71.6%; in the experiment with OVCAR-4 ovarian it was 70.9%. In addition, the growth with SK-OV-3 ovarian is 24.6%; in the experiment on OVCAR-3 ovarian, 46.9%; in the experiment with HS 578T breast it was 107%; in the experiment with NCI/ADR-RES ovarian it was 27.5%.
As for `Cn1c2ccccc2c2c3[nH][nH]c(=O)c3c3c4ccccc4[nH]c3c21`, the growth was 10.9% with SK-MEL-2 melanoma; 49% in the experiment on EKVX NSCLC; 16.1% with SN12C renal; -26.9% (active) in the experiment on UO-31 renal; 93% with TK-10 renal; -8.79% (active) with ACHN renal. Besides, the growth was 60.2% in the experiment on CAKI-1 renal; 5.9% (active) with MOLT-4 leukemia; -12.1% (active) in the experiment with SR leukemia; 33.1% with OVCAR-8 ovarian; 62.6% with OVCAR-5 ovarian; 51.3% with OVCAR-4 ovarian. Further, the growth in the experiment with SK-OV-3 ovarian is 13.2%; with IGROV1 ovarian, 11%; in the experiment on OVCAR-3 ovarian, 2.46% (active); in the experiment on HS 578T breast, 41%; in the experiment on NCI/ADR-RES ovarian it was 68.5%.
On to `c1cnc2[nH]cc(-c3nc(-c4ccsc4)cs3)c2c1`, for which the growth in the experiment on SK-MEL-2 melanoma was 102%; with EKVX NSCLC it was 42.6%; with SN12C renal it was 92%; with UO-31 renal, 62.7%; with TK-10 renal it was 138%; with ACHN renal, 85.3%. Further, the growth in the experiment with CAKI-1 renal was 96.3%; in the experiment with MOLT-4 leukemia it was 79.6%; in the experiment with SR leukemia, 87.7%; with OVCAR-8 ovarian, 96.9%; with OVCAR-5 ovarian, 111%; in the experiment with OVCAR-4 ovarian, 93%. Besides, the growth in the experiment on SK-OV-3 ovarian is 92.8%; in the experiment with IGROV1 ovarian, 70.8%; with OVCAR-3 ovarian it was 84.2%; in the experiment on HS 578T breast, 87.5%; with NCI/ADR-RES ovarian it was 101%.
On to `CCOC(=O)c1sc2ncnc(Nc3ccc4c(cnn4C(=O)Nc4ccc(C)c(Cl)c4)c3)c2c1C`, for which the growth is 83.5% in the experiment on SK-MEL-2 melanoma; 97.6% in the experiment on EKVX NSCLC; 96.5% with SN12C renal; 94.7% in the experiment with UO-31 renal; 90.8% in the experiment with TK-10 renal; 107% in the experiment with ACHN renal. In addition, the growth in the experiment on CAKI-1 renal was 96%; with MOLT-4 leukemia it was 95.6%; in the experiment with SR leukemia, 79.2%; in the experiment on OVCAR-8 ovarian, 102%; in the experiment on OVCAR-5 ovarian, 110%; in the experiment on OVCAR-4 ovarian it was 115%. Besides, the growth was 97.3% in the experiment with SK-OV-3 ovarian; 97.9% in the experiment with IGROV1 ovarian; 117% in the experiment with OVCAR-3 ovarian; 112% with HS 578T breast; 105% with NCI/ADR-RES ovarian.
